# In PubChem BioAssay:
# Calls of active or inactive are those of the source.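 How the source made its calls, unless noted: active means fluorescence slope higher than the sample average by over 3 SD (cut at about -0.22 in these data, passing the limit was not always enough); inactive means the rest.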
# Columns and labels:
# [1] = inhibitors of TNFa-induced NFkB p65 translocation, primary screen, imaging, HUVEC, MLSMR starter and 10KST1 sets (AID 438;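 active means inhibition above 20% together with a positive visual image hit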;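 further: compound added about 3h40 before a 20 min TNFalpha stimulation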;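 on inhibition: signal is the nuclear over cytoplasmic p65 intensity ratio per well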); conditions: HUVEC TNFa-induced p65 nuclear translocation; cell count: measured here: nuclei count (cytotoxicity indicator), at 2.08 µM; inhibition: at 2 µM, stronger effect = higher value, 0% TNFa-plus-vehicle, 100% no-TNFa wells
# [2] = inhibitors of mutant huntingtin aggregation, primary screen, imaging, exon1htt(103Q)mCFP cells, high-content imaging (AID 483;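 active means visual image review flags a hit and inhibition of aggregation exceeds 20%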;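 further: compound exposure lasted 3 days before fixation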;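 on nuclei count: percent of the per-plate median nuclei count of sample wells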); conditions: exon1htt(103Q)mCFP cell line, aggregate imaging, at 2 µM; inhibition of aggregation: stronger effect = higher value; nuclei count: measured here: cell count, toxicity
# [3] = inhibitors of E-selectin induction by TNFa, primary screen, imaging, HUVEC, immunofluorescence, MLSMR starter and 10KST1 sets (AID 487;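 active means visually confirmed hit in the image check and inhibition above 20%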;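 on inhibition: signal is fraction of cell area covered by stained E-selectin grains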;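 on nuclei count: 100% = median nuclei count of all wells on the same plate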); conditions: HUVEC TNFalpha-induced E-selectin immunofluorescence imaging, at 2 µM; inhibition: stronger effect = higher value; nuclei count: measured here: cell number, toxicity
# [4] = biological target: Voltage-gated potassium channel subunit beta-2 (Rattus norvegicus) (UniProt P62483); test: KvBeta enzyme negative modulators, primary screen, biochemical, NADPH fluorescence (AID 622); conditions: recombinant KvBeta, 4-cyanobenzaldehyde reduction, at 10 µM, stronger effect = higher value;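 further: slope of raw intensity against log time taken from 70 to 1610 s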
# [5] = biological target: Voltage-gated potassium channel subunit beta-2 (Rattus norvegicus) (UniProt P62483); test: KvBeta positive modulators, primary screen, biochemical, NADPH fluorescence (AID 623;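 active means NADPH fluorescence slope more negative than the mean of all samples by about 3 SD, 99.7% confidence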;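 further: fluorescence intensity change per second fitted from 20 to 320 s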); conditions: Recombinant KvBeta, NADPH fluorescence decrease slope, 10 min; at 10 µM; stronger effect = lower value
# [6] = biological target: Alpha-2C adrenergic receptor (Homo sapiens) (UniProt P18825); test: modulators of alpha2C/GIRK thallium flux, primary screen, cell-based, HEK293 alpha2C/GIRK1/2 (AID 624;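 active means fluorescence slope after compound addition differing from the mean of all screened samples at 99.7% confidence, in either direction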;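 further: slope of fluorescence ratio to pre-addition baseline per second over 15 to 24 s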); conditions: thallium flux BTC fluorescence, at 10 µM, actives lie on both sides
# [7] = inhibitors of Sendai virus-induced IRF3 signaling, primary screen, TLR/RLR signaling modifier project, cell-based, Sendai virus stimulus, luciferase, 10K MLSCN set (AID 602276;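 active means inhibition at or above 50% at 10 µM; inactive means inhibition below 50%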;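 further: firefly luciferase from ISG56 promoter only with Renilla not read in this screen; 0% = Sendai virus plus DMSO and 100% = medium plus DMSO without virus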); conditions: HEK293 RL24 IRF3 luciferase reporter, at 10 µM, stronger effect = higher value
# [8] = inhibitors of poly I:C-induced TLR3 signaling, primary screen, cell-based, poly I:C stimulus, luciferase, 10K MLSCN set (AID 602277;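 active means inhibition of the reporter signal at or above 50%; inactive means inhibition below 50%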); conditions: HEK293-TLR3 RL24 IRF3 luciferase reporter, at 10 µM, stronger effect = higher value
# Sequence of Alpha-2C adrenergic receptor (Homo sapiens) (P18825 whole entry, looked up): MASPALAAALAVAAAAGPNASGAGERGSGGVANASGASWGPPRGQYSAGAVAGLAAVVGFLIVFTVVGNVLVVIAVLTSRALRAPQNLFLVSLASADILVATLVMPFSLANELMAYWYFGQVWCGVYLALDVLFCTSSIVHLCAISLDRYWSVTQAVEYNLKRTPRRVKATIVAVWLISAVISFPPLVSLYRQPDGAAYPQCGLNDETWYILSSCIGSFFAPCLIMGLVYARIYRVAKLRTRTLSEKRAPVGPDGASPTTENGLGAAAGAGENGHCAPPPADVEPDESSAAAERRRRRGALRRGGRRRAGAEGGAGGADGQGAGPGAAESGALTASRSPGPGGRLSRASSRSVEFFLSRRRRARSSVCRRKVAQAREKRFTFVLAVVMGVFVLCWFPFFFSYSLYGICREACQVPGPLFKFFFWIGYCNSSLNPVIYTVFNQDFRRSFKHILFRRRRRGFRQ
# Sequence of Voltage-gated potassium channel subunit beta-2 (Rattus norvegicus) (P62483 whole entry, looked up): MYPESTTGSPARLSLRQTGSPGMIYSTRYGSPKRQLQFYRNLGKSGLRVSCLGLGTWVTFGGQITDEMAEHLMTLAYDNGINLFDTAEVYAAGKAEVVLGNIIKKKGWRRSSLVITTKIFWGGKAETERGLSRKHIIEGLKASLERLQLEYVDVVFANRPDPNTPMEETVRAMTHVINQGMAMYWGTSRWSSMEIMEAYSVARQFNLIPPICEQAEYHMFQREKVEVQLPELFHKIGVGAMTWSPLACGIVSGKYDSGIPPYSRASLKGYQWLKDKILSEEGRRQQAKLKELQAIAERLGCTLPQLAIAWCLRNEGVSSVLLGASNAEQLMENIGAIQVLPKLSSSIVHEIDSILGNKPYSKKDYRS
SMILES,cell count [1],inhibition [1],inhibition of aggregation [2],nuclei count [2],inhibition [3],nuclei count [3],fluorescence slope [4],NADPH fluorescence slope [5],slope [6],inhibition [7],inhibition [8]
CC1(C)CC(=O)C2=C(C1)NC(=O)CC2C(=O)NCc1ccc(F)cc1 (centres undefined),533,-11.5% (inactive),-1.8% (inactive),86.7%,3.2% (inactive),87.8%,-0.342 (inactive),-4.7e-05 (inactive),0.00523 (inactive),7.38% (inactive),5.77% (inactive)
Cc1ccc2c(c1)C1CCCC3C1N2CC(=O)N3Cc1ccccc1 (centres undefined),331,-7.1% (inactive),-7.3% (inactive),81.8%,-136% (inactive),131%,-0.498 (inactive),-3.8e-05 (inactive),0.00336 (inactive),7.59% (inactive),-11.1% (inactive)
CCOC(=O)C1CCN(c2c(N3CCCC(C(=O)OCC)C3)c(=O)c2=O)CC1 (centres undefined),838,3.2% (inactive),-6.4% (inactive),101%,-138% (inactive),115%,-0.616 (inactive),9.3e-06 (inactive),0.0058 (inactive),-1.39% (inactive),19.7% (inactive)
CC1CCN(c2nc3c(c(=O)[nH]c(=O)n3C)n2CCSc2ncccn2)CC1,548,0.8% (inactive),-8.6% (inactive),83.9%,-15.9% (inactive),118%,-0.43 (inactive),-8.7e-05 (inactive),0.00584 (inactive),8.83% (inactive),24.8% (inactive)
C=CCSc1n[nH]c(-c2ccc(OC)cc2)n1,244,17.3% (inactive),-8.3% (inactive),89.5%,-73.2% (inactive),103%,-0.417 (inactive),-9.3e-05 (inactive),0.00611 (inactive),-90.7% (inactive),-168% (inactive)
Nn1c(SCC(=O)NC2CCCCC2)nnc1-c1ccc(Cl)cc1,376,0.7% (inactive),-1.9% (inactive),106%,-114% (inactive),108%,-0.472 (inactive),6.9e-06 (inactive),0.00502 (inactive),14.6% (inactive),19% (inactive)
Brc1ccccc1-c1nc(-c2ccccc2)no1,428,2.3% (inactive),-23% (inactive),94%,-25.4% (inactive),114%,-0.45 (inactive),2.8e-05 (inactive),0.00389 (inactive),-15.5% (inactive),-39.8% (inactive)
CC(C)OCCCNC(=O)c1cc2c(s1)CS(=O)(=O)C2,215,1.9% (inactive),7.5% (inactive),80.8%,25.9% (inactive),103%,-0.352 (inactive),-5.6e-05 (inactive),0.0057 (inactive),5.68% (inactive),5.21% (inactive)
O=C(Nc1ccccc1C(=O)N1CCOCC1)C1COc2ccccc2O1 (centres undefined),355,3.3% (inactive),-5.7% (inactive),105%,-70.1% (inactive),123%,-0.437 (inactive),-1.5e-05 (inactive),0.00506 (inactive),6.31% (inactive),11.6% (inactive)
CCN(c1c(C)n(C)n(-c2ccccc2)c1=O)S(C)(=O)=O,614,11.6% (inactive),3.3% (inactive),104%,-98.2% (inactive),145%,-0.58 (inactive),-3.6e-05 (inactive),0.00621 (inactive),23.1% (inactive),24.6% (inactive)
Cc1ccc2oc(=O)c3cnn(CC(=O)NCCC(C)C)c3c2c1,618,-3.9% (inactive),-7.6% (inactive),124%,-31.4% (inactive),104%,-0.602 (inactive),-2.9e-05 (inactive),0.0065 (inactive),7.61% (inactive),18.2% (inactive)
CN(CCCNC(=O)c1cn(C)c2ccc(S(=O)(=O)N(C)C)cc2c1=O)c1ccccc1,596,-4.5% (inactive),-18.9% (inactive),37.6%,39.4% (inactive),94.2%,-0.582 (inactive),-7.6e-06 (inactive),0.00499 (inactive),15.4% (inactive),7.91% (inactive)
Cc1c(C(=O)OC2CCCCC2)[nH]c2c1C(=O)CC(C)(C)C2,342,-8.9% (inactive),-22% (inactive),108%,14.6% (inactive),68.9%,-0.407 (inactive),-9.3e-06 (inactive),0.00193 (inactive),-3% (inactive),-13.3% (inactive)
CC(C)(C)n1nnnc1CN1CCN(C2CCCC2)CC1,798,-8.1% (inactive),9.7% (inactive),136%,-52.3% (inactive),107%,-0.472 (inactive),-4.3e-05 (inactive),0.00587 (inactive),-0.428% (inactive),21.3% (inactive)
